Source: PubChem
CHX counter: affects cycloheximide protein synthesis inhibition readout, counter-screen; max response, %; cell reporter, cycloheximide protein synthesis inhibition counterscreen; 300,000 compounds, 12% hits; AID 2314; in the data active = max response mostly above about 13%, no sharp cut-off; inactive = mostly below about 14%; also: read at 38.3 µM for the half of the compounds with a filed dose; 0% is about no effect
FBPA Giardia inh: Giardia lamblia aldolase inhibition; AID 2451; 290,000 compounds, 0.71% hits; A8B2U2; purified Giardia FBPA; Potency, µM (doses to about 59.6 µM), inactives show at the top dose activity, negative = inhibition, hits mostly inhibitors; also: potency is read from the fitted curve at half-maximal effect; % is scaled to controls: 0 for no effect and ±100 for the full control effect; nearly all actives have a fitted effect of over 55% in size
Target sequence (A8B2U2 whole entry, looked up): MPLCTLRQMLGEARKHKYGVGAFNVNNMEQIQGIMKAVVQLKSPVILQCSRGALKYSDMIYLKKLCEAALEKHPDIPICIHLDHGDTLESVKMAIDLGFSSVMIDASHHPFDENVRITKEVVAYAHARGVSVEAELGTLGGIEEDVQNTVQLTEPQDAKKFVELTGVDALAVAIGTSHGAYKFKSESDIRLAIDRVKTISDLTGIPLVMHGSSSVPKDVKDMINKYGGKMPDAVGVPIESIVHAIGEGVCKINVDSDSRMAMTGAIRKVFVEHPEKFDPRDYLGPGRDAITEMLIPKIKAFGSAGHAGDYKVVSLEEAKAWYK
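40 nM FBPA preincubated 10 min at RT with compound (up to 57.5 uM final), then substrate plus GAPDH/TPI/NAD/arsenate coupling and diaphorase/resazurin added. Fluorescence read after 20 min at RT, 525/598 nm.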
LmPK inh: blocks Leishmania mexicana pyruvate kinase activity; purified LmPK, Kinase-Glo ATP luminescence, 1 h; Potency, µM (doses to about 57.5 µM), for the others: at the top dose activity change, negative = inhibition, actives largely listed as inhibitors; 290,000 compounds, 0.37% hits; also: potency is read from the fitted curve at half-maximal effect; % is scaled to controls: 0 for no effect and ±100 for the full control effect
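Purified LmPK (0.1 nM) with 0.5 mM PEP and 0.1 mM ADP in imidazole buffer pH 7.2 with MgCl2/KCl, 1 h at room temperature. ATP formed was read by luciferase luminescence and normalized to no-enzyme and uninhibited controls.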
RE007 growth inh: less growth of the S. pombe RE007 Vpr strain; S. pombe RE007 Vpr strain, BacTiter-Glo ATP luminescence, 24 h; Potency, µM (doses to about 92.2 µM), for the others: at the top dose activity change, negative = less growth, hits mostly inhibitors; 360,000 compounds, 0.21% hits; AID 651644; active = well fitted falling curve with a large enough effect; inconclusive = small, poorly fitted or top-dose-only effect; inactive = no such curve, though single readings can be large or run the other way; also: potency is read from the fitted curve at half-maximal effect; % is scaled to controls: 0 for no effect and ±100 for the full control effect; nearly all actives have a fitted effect of over 50% in size
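Fission yeast strain RE007, carrying one chromosomally integrated HIV-1 vpr copy, was seeded at OD 0.01 in PMG+AL medium with 23 nL pinned compound. After 24 h at 30 °C and 99% humidity, viability was read by BacTiter-Glo luminescence.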
Tb PYK inh: inhibitors of Trypanosoma brucei pyruvate kinase | 410,000 compounds, 0.12% hits | Potency, µM (top dose mostly 76.8 µM), for the others: top-dose activity, negative = inhibition, hits mostly inhibitors | TbPYK enzyme, Kinase-Glo Plus ATP luminescence, 45 min | Q57TT1; also: potency is read from the fitted curve at half-maximal effect; % is scaled to controls: 0 for no effect and ±100 for the full control effect; nearly all actives have a fitted effect of over 50% in size
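ADP (130 uM final) triggers the TbPYK reaction after compound addition; incubation is 45 min at room temperature. Kinase-Glo Plus is then added and luminescence imaged. Normalized data are fitted to concentration-effect curves.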
Shiga inhibitor: blocks Shiga toxin action in Vero cells | Vero cells, Shiga toxin protein synthesis inhibition reporter | inhibition, % at 38.7 µM | 290,000 compounds, 9.2% hits; in the data active = inhibition mostly above about 28%, no sharp cut-off; inactive = mostly below about 43%; also: 0% is about no effect
Starred values were filed as active, the others as inactive; i = inactive; ? = inconclusive; / = no result shown; [ ] = dose if it differs, or a comment. The entries come from a sample that favours hits as a whole. Unless noted, calls follow the shape of the dose curve; as a rule, active = well fitted curve in the direction sought with a large enough effect; inconclusive = small, poorly fitted or top-dose-only effect, or another doubt; inactive = no such curve, though single readings can be large; an effect the other way counts as inactive or inconclusive.

SMILES	CHX counter	FBPA Giardia inh	LmPK inh	RE007 growth inh	Tb PYK inh	Shiga inhibitor
CC(=O)c1ccc(NC(=O)Nc2ccncc2)cc1	28*	0%	6%	27%	0%	57*
Cc1ccc(NC(=S)/C(C#N)=C2/Nc3ccccc3S2)cc1	/	/	/	-15%	-1%	/
Cc1ccc(Cn2ccc(NC(=O)c3cc(C)on3)n2)cc1	29*	2%	1%	-3%	-1%	52
Nc1ncnc2nc(SCCN3CCCCC3)[nH]c12	-3	0%	-3%	8%	2%	-6
Cc1ccc(CNCc2ccccc2Cl)cc1	16*	-8%	0%	-4%	4%	22
Cc1nn(-c2ccccc2)c2sc(C(=O)Nc3cccc(Br)c3)cc12	/	/	/	/	-1%	/
Cc1ccc(S(=O)(=O)Nc2cc(Cl)c3oc4c(c3c2)CCCC4)cc1	/	/	/	/	3%	/
C[C@H](CO)N1C[C@H](C)[C@@H](CN(C)C(=O)NC2CCCCC2)Oc2ccc(NC(=O)C3CC3)cc2C1=O	/	/	/	-3%	0%	/
O=C(COc1ccc(Cl)cc1)Nc1ncc([N+](=O)[O-])s1	48*	4%	-5%	5%	4%	147*
CC1C/C(=N/Nc2nc3ccccc3[nH]2)CC(C)(C)C1 (configuration not stated)	33*	-1%	-1%	-4%	-3%	69*
Cc1ccc(C)c(OCCn2cc(C(=O)c3cccs3)c3ccccc32)c1	/	/	/	/	-4%	/
CNC(=O)Nc1ccc2nc(C)oc2c1	5	0%	-1%	-18%	-1%	5
N=c1oc2cc(O)ccc2cc1C(=O)Nc1ccccn1	14*	-14%	-8%	/	/	52*
CCCc1ccc2oc(C(=O)N3CCN(C4CCS(=O)(=O)C4)CC3)c(C)c2c1 (configuration not stated)	23*	/	-11%	11%	-4%	19
CCc1nn(CC(=O)NCc2ccc(OC)cc2OC)c(=O)c2cc3c(OC)cccc3n12	/	/	/	/	2%	/
O=S1(=O)N[C@@H](c2ccccc2)COc2cc(Br)ccc21	/	/	/	0%	3%	/
CC1C/C(=N/NC(=O)c2ccc(CSc3nc4ccccc4[nH]3)cc2)CC(C)(C)C1 (configuration not stated)	6	-1%	1%	-4%	-15%	17
Cc1ccc(-c2cn3ccc(C)cc3n2)cc1	/	/	/	/	-8%	/
CC(=O)Nc1cccc(NC(=O)c2ccc(C)c([N+](=O)[O-])c2)c1	26*	-4%	-9%	9%	-5%	41
COC(=O)c1ccccc1NC=C1C(=O)OC2(CCCCC2)OC1=O	12	3%	-1%	2%	2%	-12
COc1cccc2sc(Nc3nc4ccc(NC(C)=O)cc4s3)nc12	22*	-5%	-3%	4%	-8%	44*
CCCCOc1ccc2c(c1)C(=O)c1cc(O)ccc1-2	29*	-16%	3%	-27%	2%	93*
S=c1[nH]nc(COc2ccc3ccccc3c2)o1	15	10%	2%	0%	?	43*
O=C(Cc1csc(-c2ccccc2)n1)NCc1ccc(F)cc1	-1	-1%	5%	-13%	-1%	4
Cc1ccc(-c2cc3cccc[n+]3cc2-c2ccc(C)cc2)cc1	1	4%	3%	-11%	-1%	17
SMILES	CHX counter	FBPA Giardia inh	LmPK inh	RE007 growth inh	Tb PYK inh	Shiga inhibitor
Nc1nonc1-n1nnc(C(=O)N/N=C/C=C/c2ccccc2)c1CSC1=NCCS1	17*	0%	4%	-3%	1%	43*
O=C(COC(=O)c1ccc(Cl)c(S(=O)(=O)N2CCCCCC2)c1)Nc1ccccc1	35*	-6%	-1%	14%	-5%	56*
Cc1c(O)ccc(C(=O)COc2ccccc2F)c1O	30*	5%	1%	-5%[3.69 µM]	/	86*
CCN(CC)c1ccc(/C=N/NC(=O)Nc2ccccc2)cc1	35*	-11%	4%	17%	0%	71*
O=C(CSc1nc2ccccc2s1)N/N=C/c1ccco1	14*	-22%	0%	14%	-4%	29
CCn1nnc(NC(=O)c2cc3ccccc3o2)n1	30*	-1%	-17%	-10%	2%	81*
COc1ccc(N(Cc2cccs2)C(=O)c2ccc(Br)o2)cc1	/	/	/	/	8%	/
CC1=C(C(=O)Nc2ccc(C)c(C)c2)C2(CCCCCC2)OC1=O	/	/	/	/	-17%[15.4 µM]	/
NC(=O)c1ccc(NC(=O)CCC(=O)c2cccs2)cc1	12	-13%	-6%	6%	-5%	11
CCn1ccc(C(=O)Oc2ccc(Cl)cc2)n1	22*	-1%	-2%	-29%	-3%	56*
N#Cc1nc(COc2ccccc2)oc1NCCCn1ccnc1	27*	1%	1%	-14%	-10%	33*
Cc1ccc(C(=O)N2CC=C(c3ccccc3)CC2)s1	/	/	/	7%	-2%	/
COc1ccc(NC(=O)c2ccc3c(c2)OCO3)cc1Cl	66*	-8%	-20%	1%	-1%	76*
C[C@]12CCC3C(CCC4=CC(=O)CC[C@@H]43)C1CCC2O (some centres not stated)	/	/	/	/	14%	/
Cc1ccc(NC(=O)C2Cc3ccccc3CN2C(=O)c2ccco2)cc1S(=O)(=O)N(C)C (configuration not stated)	31*	3%	2%	-18%	1%	79*
Oc1ccccc1N1CCN(c2ccc3ccccc3n2)CC1	42*	4%	2%	?	3%	102*
Cc1ccc(-n2ncc3c2CCCC3NC(=O)c2ccoc2)cc1C (configuration not stated)	-3	-10%	-8%	29%	3%	-3
Cc1nn(-c2ccccc2)c(N2CCCC2)c1/C=N/NC(=S)Nc1ccccc1F	72*	10%	2%	-15%	-13%	98*
Cc1ccc(Cn2c(CNS(=O)(=O)c3cccc([N+](=O)[O-])c3)nc3cccnc32)cc1	/	/	/	/	7%	/
CCC(C)NC(=O)c1cn(CC)c2ccc(S(=O)(=O)N3CCc4ccccc4C3)cc2c1=O (configuration not stated)	/	/	/	/	6%	/
O=C1C=CC(=O)N1c1ccc2c(c1)Cc1cc(F)ccc1-2	/	/	/	2.8µM*	?	/
CCOC(=O)/C(C#N)=C\C=C1C=CN(C)C=C1	35*	-16%	-11%	-24%	-7%	63*
